PubChem BioAssay (NCATS)
Results filed as inconclusive are left out. Unmarked numbers belong to inactive results. Active and inactive are the calls of the source. Calls follow the shape of the dose curve; as a rule, active = well fitted cell-killing curve with a large enough effect; inconclusive = small, poorly fitted or top-dose-only effect, or effect the other way; inactive = flat fitted curve, though single readings scatter.

Assay: qHTS assay for cell viability of the p53RE-bla HCT-116 cell line (AID 743292); also: nearly all actives have a fitted effect of over 55% in size
Conditions: p53RE-bla HCT-116 viability, ATP luminescence, 16 h; series mostly up to 95 µM; activity change, negative = cytotoxicity: at the top concentration
Excerpt: U.S. Tox21 Program National Center for Advancing Translational Sciences [NCATS] NIH Chemical Genomics Center [NCGC] U.S. Environmental Protection Agency [EPA] National Institutes of Environmental Health Sciences [NIEHS] National Toxicology Program [NTP] U.S. Food and Drug Administration [FDA] Tox21 Assay Overview: The CellTiter-Glo Luminescent Cell Viability Assay (Promega, Madison, WI) is a homogeneous method to determine the number of viable cells in culture based on quantitation of the ATP present, which signals the presence of metabolically active cells. This cell viability assay was used to screen environmental chemicals in the CellSensor p53RE-bla HCT-116 cell line (Invitrogen).
Tox21 Assay Protocol Summary: Cell viability after compound treatment was measured using a luciferase-coupled ATP quantitation assay (CellTiter-Glo viability assay, Promega, Madison, WI) in CellSensor p53RE-bla HCT-116 cell line (Invitrogen). Total intracellular ATP content corresponds to the number of metabolically competent cells after compound treatment. The cells were dispensed at 4,000 cells/5 uL/well in 1,536-well white/solid bottom assay plates using a Flying Reagent Dispenser (Aurora Discovery, San Diego, CA). The cells were incubated for 5 h at 37 C, followed by the addition of 23 nL of compounds dissolved in DMSO, positive controls or DMSO only using a pintool work station (Kalypsys, San Diego, CA). The assay plates were incubated for 16 h at 37 C, followed by the addition of 5 uL/well of CellTiter-Glo reagent. After 30 min incubation at room temperature, the luminescence intensity of the plates was measured using a ViewLux plate reader (PerkinElmer, Shelton, CT).
% is scaled to controls: 0 for no effect and ±100 for the full control effect.

**Q.** For CCCCOC(C)=O, which “activity change, negative = cytotoxicity” value is on record?
**A.** The value was 3.11%.

**Q.** For CCCCC(=O)Cl, which “activity change, negative = cytotoxicity” value is on record?
**A.** Its value is 3.3%.

**Q.** Which Potency does the source give for C1CC2OC2CC1C1CO1 (stereo not given) here?
**A.** Its Potency is “inactive”.

**Q.** With O=Cc1ccc(Cl)cc1Cl as the compound, how does the “activity change, negative = cytotoxicity” value read?
**A.** Its value is 3.84%.

**Q.** With Cc1ccc(N)cc1N as the compound, how does the Potency read?
**A.** Its Potency is “inactive”.

**Q.** For NC1CCC(CC2CCC(N)CC2)CC1 (stereo not given), which Potency is on record?
**A.** The Potency was “inactive”.

**Q.** With CCC[N+](=O)[O-] as the compound, how does the “activity change, negative = cytotoxicity” value read?
**A.** Its value is 11.2%.

**Q.** Which “activity change, negative = cytotoxicity” value does the source give for Nc1ccc(-c2ccccc2)cc1 here?
**A.** The value was 0.375%.

**Q.** Which “activity change, negative = cytotoxicity” value does the source give for BrC(Br)Br here?
**A.** The value was 6.42%.

**Q.** Which “activity change, negative = cytotoxicity” value does the source give for Nc1cccc(Cl)c1 here?
**A.** The value was -2.49%.

**Q.** With CN1CSC(=S)N(C)C1 as the compound, how does the Potency read?
**A.** Its Potency is “inactive”.

**Q.** Which “activity change, negative = cytotoxicity” value does the source give for Nc1cccc2ccccc12 here?
**A.** The value was -6.04%.

**Q.** With CCC(Cl)[N+](=O)[O-] (stereo not given) as the compound, how does the “activity change, negative = cytotoxicity” value read?
**A.** The value was 0.85%.

**Q.** For CC(C)OS(C)(=O)=O, which “activity change, negative = cytotoxicity” value is on record?
**A.** Its value is 7.34%.

**Q.** For N#CC(Cl)(Cl)Cl, which “activity change, negative = cytotoxicity” value is on record?
**A.** Its value is -8.65%.

**Q.** With Cc1ccc(N=C=O)cc1N=C=O as the compound, how does the Potency read?
**A.** Its Potency is “inactive”.

**Q.** For Cc1cccc(N)c1C, which “activity change, negative = cytotoxicity” value is on record?
**A.** The value was -6%.

**Q.** For Clc1ccccc1, which “activity change, negative = cytotoxicity” value is on record?
**A.** Its value is 3.31%.

**Q.** With Oc1cc(Cl)cc(Cl)c1 as the compound, how does the “activity change, negative = cytotoxicity” value read?
**A.** The value was -9.54%.

**Q.** With S=c1[nH]c2ccccc2[nH]1 as the compound, how does the “activity change, negative = cytotoxicity” value read?
**A.** The value was 5.95%.

**Q.** For CC(C)(COCC1CO1)COCC1CO1 (stereo not given), which “activity change, negative = cytotoxicity” value is on record?
**A.** The value was -2.9%.

**Q.** Which “activity change, negative = cytotoxicity” value does the source give for ClCCOCOCCCl here?
**A.** Its value is -3.48%.

**Q.** For CC(C)Br, which “activity change, negative = cytotoxicity” value is on record?
**A.** The value was 5.77%.

**Q.** For C=CC(=O)OCC(C)C, which “activity change, negative = cytotoxicity” value is on record?
**A.** The value was 5.08%.

**Q.** Which “activity change, negative = cytotoxicity” value does the source give for O=C(Cl)c1ccccc1F here?
**A.** The value was -2.62%.

**Q.** Which “activity change, negative = cytotoxicity” value does the source give for CN(C)c1ccc(N)cc1 here?
**A.** Its value is -18.5%.

**Q.** With C=C(Cl)CCl as the compound, how does the “activity change, negative = cytotoxicity” value read?
**A.** Its value is -2.55%.

**Q.** Which “activity change, negative = cytotoxicity” value does the source give for O=C(O)c1cc(Cl)ccc1Cl here?
**A.** The value was -1.54%.

**Q.** For CC(C)(Cl)Cl, which “activity change, negative = cytotoxicity” value is on record?
**A.** Its value is -13.6%.

**Q.** Which “activity change, negative = cytotoxicity” value does the source give for Brc1cccc(-c2ccccc2)c1 here?
**A.** The value was -2.84%.

**Q.** With CC(C)(Cl)[N+](=O)[O-] as the compound, how does the “activity change, negative = cytotoxicity” value read?
**A.** The value was -0.294%.

**Q.** Which “activity change, negative = cytotoxicity” value does the source give for N#C/C=C/C#N here?
**A.** Its value is -19.3%.

**Q.** Which Potency does the source give for CC(C)(OOC(C)(C)c1ccccc1)c1ccccc1 here?
**A.** Its Potency is “inactive”.

**Q.** With c1ccc2c(c1)CCNC2 as the compound, how does the “activity change, negative = cytotoxicity” value read?
**A.** The value was 1.36%.

**Q.** With CC(=O)CCC(C)=O as the compound, how does the “activity change, negative = cytotoxicity” value read?
**A.** The value was -0.11%.

**Q.** Which “activity change, negative = cytotoxicity” value does the source give for Nc1ccc([N+](=O)[O-])cc1[N+](=O)[O-] here?
**A.** The value was -5.63%.

**Q.** With CC(C)CON=O as the compound, how does the “activity change, negative = cytotoxicity” value read?
**A.** Its value is 3.25%.

**Q.** Which “activity change, negative = cytotoxicity” value does the source give for Nc1cc(Cl)ccc1Cl here?
**A.** Its value is 0.298%.

**Q.** Which “activity change, negative = cytotoxicity” value does the source give for C=CC(=O)OCCO here?
**A.** The value was 12.4%.

**Q.** Which “activity change, negative = cytotoxicity” value does the source give for C=CCO here?
**A.** Its value is -0.572%.
